Screens as filed in PubChem.
The list is not random: actives were taken first. Their share in the collection is about 3.7%.
tim23-1 inh: tim23-1 yeast growth inhibition; S. cerevisiae tim23-1 growth, BacTiter-Glo luminescence, 24 h; inhibition, % at 20 µM; 330,000 compounds, 1.3% hits; AID 463212;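 active = growth inhibition of the mutant yeast at or above 50%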;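 also: temperature-sensitive mutant grown at 25 °C; plate controls were DMSO-treated mutant yeast for no effect and medium wells lacking yeast for full effect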
PfHsp90 set2: reduces growth (ATP signal) of yeast expressing P. falciparum Hsp90 | S. cerevisiae expressing PfHsp90, BacTiter-Glo ATP, 48 h; yeast lacking PDR1 and PDR3 efflux regulators | inhibition, % at 9.4 µM | 310,000 compounds, 0.32% hits | AID 504621;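 active = every replicate shows inhibition above about 80%, whatever the replicate mean, limit read from the data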;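 also: 0% = DMSO neutral controls and 100% = 20 µM radicicol positive controls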
tim10-1 inh: tim10-1 yeast growth inhibition; inhibition, % at 20 µM; S. cerevisiae tim10-1 ts strain growth, BacTiter-Glo, 24 h; 330,000 compounds, 2.2% hits; AID 463190;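 active = inhibition of at least 40%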;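 also: mutant grown at 25 °C; 0% = DMSO wells with yeast and 100% = wells holding no yeast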
TIM10 inh: inhibits growth of TIM10 yeast strain; S. cerevisiae TIM10 strain growth, BacTiter-Glo luminescence, 24 h; inhibition, % at 10 µM; 330,000 compounds, 1.4% hits;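 active = inhibition of 40% or more at the single tested concentration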;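 also: wild-type TIM10 isogenic control strain grown at permissive 25 °C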
V-ATPase pH: regulators of yeast V-ATPase proton transport. S. cerevisiae, pHLuorin cytosolic pH fluorescence. response, % at 10 µM. 350,000 compounds, 0.37% hits; in the data active = response mostly above about 7.3%, no sharp cut-off; inactive = mostly below about 5.4%; also: actives read high
tim10 confirm: TIM10 yeast growth inhibition, confirmed. AID 463215. 4,600 compounds, 63% hits. S. cerevisiae tim10 strain growth, BacTiter-Glo luminescence, 24 h. inhibition, % at 10 µM. shares compounds with TIM10 inh;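 active = inhibition of yeast growth at or above a set limit in either of two replicates at 10 µM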;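 also: this counterscreen used the strain with wild-type TIM10; 0% = yeast with DMSO and 100% = medium wells lacking yeast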
Starred values were filed as active, the others as inactive; / = no result shown.

SMILES | tim23-1 inh | PfHsp90 set2 | tim10-1 inh | TIM10 inh | V-ATPase pH | tim10 confirm
O=C(O)C(=O)Nc1ncn[nH]1 | / | / | / | / | 4 | /
O=C(COC(=O)CC1CC2CCC1C2)Nc1ccc(F)cc1 (configuration not stated) | 31 | 25 | 27 | 43* | 2 | 28
Oc1ccc2ccccc2c1N=Nc1ccccc1F | 22 | -11 | 12 | -5 | 4 | /
COc1ccc(C(=O)c2ccc(OC)c3cccc(O)c23)cc1OC | 36 | -24 | 31 | 44* | -8 | 27
Cc1c(C(=O)NCC2COc3ccccc3O2)oc2ccc(S(=O)(=O)N3CC(C)CC(C)C3)cc12 (configuration not stated) | 16 | -4 | 0 | -7 | 3 | /
O=C(O)c1cc(NN=Nc2cccc([N+](=O)[O-])c2)cc([N+](=O)[O-])c1 | 3 | 0 | 16 | 0 | 1 | /
Fc1ccc(Oc2nnnn2-c2ccccc2)cc1 | 4 | 25 | 10 | 3 | -3 | /
O=[N+]([O-])c1cc(Cl)c2cccnc2c1O | -38 | -44 | 10 | 7 | 2 | /
COc1cc(NC(=S)Nc2cccc(C)n2)cc(OC)c1OC | 17 | -7 | 37 | 47* | 1 | 30*
Cc1ccc(-c2nnc(N(C)C(=O)c3cccnc3)s2)cc1 | 46 | 24 | 14 | 42* | 1 | 8
O=C(NN1C(=O)c2ccccc2NC1c1ccc([N+](=O)[O-])o1)c1ccc(Br)cc1 (configuration not stated) | 43 | -13 | 38 | 55* | -2 | 61*
COC(=O)c1ccc(C(=O)N(Cc2ccccc2)c2ccccc2)cc1 | 16 | -15 | 15 | 46* | 1 | -7
c1cc(-c2nnc3sc(C4CCCCC4)nn23)ccn1 | 12 | 7 | 39 | 41* | 0 | 19
CC(C)COP(=O)(c1ccc(N(C)C)cc1)C(O)c1ccc(Br)cc1 (configuration not stated) | 26 | 3 | 27 | 42* | -1 | 35*
CCn1c(CSc2nc3ccccc3n2C)nc2ccccc21 | 33 | -11 | 29 | 17 | -4 | /
C/C(=N\NC(=O)Cn1cc([N+](=O)[O-])cn1)c1ccc(O)cc1 | -4 | -14 | 0 | 6 | -3 | /
COCCCNC(=S)NNC(=O)c1cc(C2CC2)nc2ccccc12 | 9 | -9 | 7 | 13 | 1 | /
O=C(Nc1ccc(F)c(Cl)c1)c1ccc2c(=O)n3c(nc2c1)CCCCC3 | 42 | 20 | 29 | 60* | 2 | 46*
CC1=C(C(=O)N2CCOCC2)CC(CC(=O)NC2CCCC2)C(=O)N1CCCN1CCCC1=O (configuration not stated) | / | / | / | / | -1 | /
O=C(N/N=C/c1sc(=O)n(-c2ccccc2)c1Cl)c1ccccc1 | 48 | 10 | 31 | 42* | -1 | 22
CCCC(=O)NC(=S)Nc1ccc(NC(=O)c2cccs2)cc1 | 20 | / | -14 | 45* | -3 | 18
[O-][N+]1=c2ccc(Nc3ccccc3)cc2=NC12CCCCC2 | / | -2 | / | / | 3 | /
CNC[C@@H]1OCc2ccccc2-c2c(n(C)c3ccccc23)C(=O)N([C@H](C)CO)C[C@H]1C | / | / | / | / | -5 | /
O=C(O)c1cc(NC(=O)c2ccccc2F)cc(NC(=O)c2ccccc2F)c1 | 12 | 1 | -1 | 5 | -1 | /
COc1ccc(C(=O)NC(Nc2ccccc2)C(Cl)(Cl)Cl)cc1 (configuration not stated) | 13 | 5 | 28 | 50* | -1 | 32*
SMILES | tim23-1 inh | PfHsp90 set2 | tim10-1 inh | TIM10 inh | V-ATPase pH | tim10 confirm
C#CCOc1nc(Nc2cccc([N+](=O)[O-])c2)nc(OCC#C)n1 | 41 | -5 | 36 | 41* | 6 | 42*
CC1/C(=N/O)CC(c2ccccc2)N(C)C1c1ccccc1 (configuration not stated) | 20 | 43 | 27 | 52* | 3 | 55*
Fc1ccc(-c2nc3n(n2)Cc2ccccc2-3)cc1 | 16 | 51 | 23 | 4 | -2 | /
Cc1cc(C)n(CC(=O)N2c3ccccc3Sc3ccc(C(F)(F)F)cc32)n1 | 40 | -19 | 39 | 42* | -2 | 27
c1ccc(NN(Cc2ccccn2)c2ccccc2)cc1 | / | / | / | / | 4 | /
CCCOc1ccc(C2=NNC(c3cccs3)=Nc3ccc(OC)cc32)cc1 | 40 | -8 | 22 | 52* | 3 | 39*
COc1ccc(C(=O)N2CCN(S(=O)(=O)c3ccc4c(c3)OCCO4)CC2)cc1 | / | / | / | / | -1 | /
Cc1cc(NC(=O)NC(=O)c2ccccc2NC(=O)C(C)N)ccc1Oc1ncc(Br)cn1 (configuration not stated) | / | -8 | / | / | 0 | /
COc1ccc(C(O)(CCC(C)C)C(CN2CCOCC2)c2ccc(Cl)cc2)cc1 (configuration not stated) | 20 | 9 | 17 | 17 | 5 | /
Cc1ccc(S(=O)(=O)NN=C2CCCc3ccccc32)cc1 | / | / | / | / | -3 | /
Cc1cc(/C=C2\NC(=S)N(C)C2=O)ccc1N1CCCC1 | -15 | -19 | 30 | 42* | -1 | 40*
O=C(C#Cc1cccc([N+](=O)[O-])c1)c1ccccc1 | -20 | 137* | 29 | 80* | 7 | 83*
CCOc1cc(C=O)c(Br)cc1OC1CCCC1 | -17 | 15 | 28 | 40* | 0 | 19
CCN1CCCC1CNC(=O)c1ccc(N2CCOCC2)c(NS(=O)(=O)c2ccc(OC)cc2)c1 (configuration not stated) | 11 | -15 | 15 | 19 | 0 | /
COc1cccc(C(=O)N/N=C(/c2ccccc2)c2ccccn2)c1 | 35 | 7 | 35 | 40* | -3 | 5
CCOC(=O)C1CCCN(C(=O)c2ccc3[nH]c4c(c3c2)CC(C)CC4)C1 (configuration not stated) | 43 | 4 | 23 | 73* | -1 | 22
Cc1cc(C)n(/N=C/c2ccccc2O)c(=O)c1 | 10 | -3 | 11 | -15 | 0 | /
O=C(NCCc1ccc(F)cc1)C1CCC(=O)N(CC2CCCCC2)C1 (configuration not stated) | / | / | / | / | -3 | /
COc1cc(OC)cc(-c2nc3ccccc3c(=O)n2OC(=O)c2ccc(C)c(C)c2)c1 | 49 | 10 | 37 | 50* | 4 | 25
Cc1noc(C)c1NC(=O)N(C)C[C@@H]1Oc2cc(Br)ccc2S(=O)(=O)N([C@H](C)CO)C[C@@H]1C | / | / | / | / | 1 | /
COc1cccc(OCC(=O)Nc2ccncc2)c1 | 2 | 8 | -4 | -7 | -1 | /
CCOC(=O)Cc1csc(NC(=S)NC(=O)c2ccccc2Br)n1 | 36 | -9 | 34 | 42* | 1 | -7
COc1ccc2oc(=O)c(-c3nnc(N)s3)cc2c1 | 36 | 12 | 37 | 62* | -1 | 60*
C=CCNC(=S)Nc1cccc([N+](=O)[O-])c1 | 9 | 5 | 18 | 2 | -3 | /
CCCOc1ccc(Cl)cc1/C=C1/C(=O)ON=C1C | 10 | 4 | 36 | -9 | 2 | /
S=C(Nc1ccc(Oc2ccccc2)cc1)NC1CCCCCC1 | / | -61 | / | / | 2 | /
Cc1ccc(Nc2nc(-c3sc(C)nc3C)cs2)cc1 | 48 | -43 | 23 | 46* | 2 | 49*
